Experiment [1] addresses Rap guanine nucleotide exchange factor 3 (Homo sapiens) (UniProt O95398). As to the kind of experiment: Confirmatory qHTS for agonist of cAMP-regulated guanine nucleotide exchange factor 3 (EPAC1) (AID 1645881).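 Further: EPAC1 catalysed release of BODIPY-GDP from Rap1B seen as fluorescence loss; 100% = effect of cAMP agonist control; nearly all actives have a fitted effect of over 75% in size.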 In general terms: In qHTS, concentration-response curves come from the screen itself.
For experiment [2], the target named is Rap guanine nucleotide exchange factor 4 (Homo sapiens) (UniProt Q8WZA2). As to the kind of experiment: Confirmatory qHTS for agonist of cAMP-regulated guanine nucleotide exchange factor 4 (EPAC2) (AID 1645884).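 Further: nucleotide exchange releases bodipy-GDP from Rap1 and this lowers its fluorescence; on the % scale 0 is the no-effect control and ±100 the full control effect; nearly all actives have a fitted effect of over 65% in size.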
Sequence of Rap guanine nucleotide exchange factor 4 (Homo sapiens) (Q8WZA2 whole entry, looked up): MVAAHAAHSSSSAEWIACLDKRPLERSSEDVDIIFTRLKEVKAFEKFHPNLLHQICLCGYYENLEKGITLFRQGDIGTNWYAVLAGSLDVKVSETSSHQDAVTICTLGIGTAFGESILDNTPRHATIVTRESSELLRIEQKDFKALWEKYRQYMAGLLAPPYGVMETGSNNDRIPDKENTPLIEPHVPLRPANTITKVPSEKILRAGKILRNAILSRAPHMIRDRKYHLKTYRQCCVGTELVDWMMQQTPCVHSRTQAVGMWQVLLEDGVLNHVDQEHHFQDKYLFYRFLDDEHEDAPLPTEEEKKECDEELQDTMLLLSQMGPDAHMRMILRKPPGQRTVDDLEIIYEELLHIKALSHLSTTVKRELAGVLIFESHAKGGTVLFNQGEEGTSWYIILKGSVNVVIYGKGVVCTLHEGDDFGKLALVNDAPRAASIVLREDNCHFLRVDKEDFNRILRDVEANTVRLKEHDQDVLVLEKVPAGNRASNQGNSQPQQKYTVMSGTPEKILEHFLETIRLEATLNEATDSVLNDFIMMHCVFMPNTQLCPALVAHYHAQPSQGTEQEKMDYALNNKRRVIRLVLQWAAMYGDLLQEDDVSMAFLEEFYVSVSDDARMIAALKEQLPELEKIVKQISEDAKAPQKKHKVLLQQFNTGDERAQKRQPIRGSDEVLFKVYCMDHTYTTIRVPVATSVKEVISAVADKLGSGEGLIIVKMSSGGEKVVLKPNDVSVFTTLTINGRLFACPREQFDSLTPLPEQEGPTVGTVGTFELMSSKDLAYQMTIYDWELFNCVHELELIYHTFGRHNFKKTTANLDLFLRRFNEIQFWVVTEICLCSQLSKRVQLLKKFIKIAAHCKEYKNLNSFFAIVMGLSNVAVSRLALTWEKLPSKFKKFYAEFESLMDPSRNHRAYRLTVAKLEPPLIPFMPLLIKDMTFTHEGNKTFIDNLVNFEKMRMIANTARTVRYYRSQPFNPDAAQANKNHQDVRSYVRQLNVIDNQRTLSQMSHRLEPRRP
For experiment [3] the target is unchanged. Briefly: Confirmatory qHTS for antagonist of cAMP-regulated guanine nucleotide exchange factor 4 (EPAC2) (AID 1645885). Further: nearly all actives have a fitted effect of over 25% in size. Further: potency means the concentration at half of the fitted maximal effect. On activity change, negative = inhibition: on the % scale 0 is the no-effect control and ±100 the full control effect.
Experiment [4] addresses Rap guanine nucleotide exchange factor 3 (Homo sapiens) (UniProt O95398). Briefly: Counterscreen qHTS for antagonist of cAMP-regulated guanine nucleotide exchange factor 3 (EPAC1) (AID 1645888).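 Further: fluorescence loss as bound BODIPY-GDP is released from Rap1B; % of control where 0% means no effect.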 In outline:
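Rap1B-BODIPY-GDP 250 nM + GDP 50 uM; cpds 7-pt, final 9.74 nM–152 uM (activator mode) or from 7.32 nM upwards (inhibitor mode); RT; FI 480/540 nm at 5 and 30 min, then ± cAMP, reread.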

These results are taken from PubChem BioAssay (NCATS).

Records with an inconclusive call do not appear. Unmarked numbers belong to inactive results. Activity calls are given as the source filed them. The call rests on the fitted dose curve; in most records, active means well fitted curve in the direction sought with a large enough effect; inconclusive means small, poorly fitted or top-dose-only effect, or another doubt; inactive means no such curve, though single readings can be large; an effect the other way counts as inactive or inconclusive.

Sequence of Rap guanine nucleotide exchange factor 3 (Homo sapiens) (O95398 whole entry, looked up): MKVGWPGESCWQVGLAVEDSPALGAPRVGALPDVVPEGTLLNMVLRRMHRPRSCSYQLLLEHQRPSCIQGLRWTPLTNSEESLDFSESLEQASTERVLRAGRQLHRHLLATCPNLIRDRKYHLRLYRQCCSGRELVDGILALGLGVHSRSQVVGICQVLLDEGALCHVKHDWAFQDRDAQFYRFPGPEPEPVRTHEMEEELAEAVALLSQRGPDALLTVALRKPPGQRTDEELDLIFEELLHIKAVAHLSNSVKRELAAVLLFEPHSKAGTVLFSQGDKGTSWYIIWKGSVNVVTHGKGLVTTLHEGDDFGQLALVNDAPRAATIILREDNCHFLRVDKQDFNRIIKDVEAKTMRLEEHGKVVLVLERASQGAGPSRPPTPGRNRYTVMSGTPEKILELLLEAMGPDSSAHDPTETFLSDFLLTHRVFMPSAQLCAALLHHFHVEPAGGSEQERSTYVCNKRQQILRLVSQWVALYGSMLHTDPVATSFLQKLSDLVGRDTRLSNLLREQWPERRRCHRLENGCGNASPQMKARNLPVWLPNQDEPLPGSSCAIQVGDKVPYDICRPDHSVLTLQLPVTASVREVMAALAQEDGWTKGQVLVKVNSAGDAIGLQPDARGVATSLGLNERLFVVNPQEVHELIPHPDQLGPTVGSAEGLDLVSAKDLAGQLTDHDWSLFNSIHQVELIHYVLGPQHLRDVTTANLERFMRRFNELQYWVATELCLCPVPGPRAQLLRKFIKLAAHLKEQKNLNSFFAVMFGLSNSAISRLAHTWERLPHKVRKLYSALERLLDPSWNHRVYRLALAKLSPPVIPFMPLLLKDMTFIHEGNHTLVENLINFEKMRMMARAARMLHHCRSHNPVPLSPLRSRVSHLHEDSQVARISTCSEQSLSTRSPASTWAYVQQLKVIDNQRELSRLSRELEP

Regarding `CN(C)C(=O)c1cccc(-c2cnc3c(NC=O)cc(-c4ccccc4Cl)cn23)c1`, the Potency entry in experiment [1], in experiment [2], in experiment [3] and in experiment [4] was “inactive” each time.

As to `CCOC(=O)C1=C(CC)OC(N)=C(C#N)C1c1ccc(F)cc1F` (centres undefined), the Potency result in experiment [1], in experiment [2], in experiment [3] and in experiment [4] was “inactive” in each case.

`NC(=O)[C@H]1CC2(CC(c3cccc(NC(=O)[C@H]4CCC(=O)N4)c3)=NO2)CN1C(=O)c1ccccc1` (some centres undefined): the Potency entry in experiment [1], in experiment [2], in experiment [3] and in experiment [4] was “inactive” each time.

As for `CS(=O)(=O)c1ccc(C(=O)NCCN2C(=O)S/C(=C\c3cccnc3)C2=O)cc1[N+](=O)[O-]`, the Potency entry in experiment [1] and in experiment [3] was “inactive” each time. The activation in experiment [2] is 1.36% [at 17.1 µM, percent relative to cAMP agonist control]. Besides, in experiment [4], the activity change, negative = inhibition was -27.7% [at 30.8 µM].

On to `Cc1ccc(Nc2c(-c3ccccn3)nc3cccc(C)n23)cc1`, for which the Potency entry in experiment [1], in experiment [2], in experiment [3] and in experiment [4] was “inactive” in each case.

As for `CCOc1ccc(S(=O)(=O)Nc2ccc(F)cc2)c(C)c1C`, the Potency entry in experiment [1], in experiment [2], in experiment [3] and in experiment [4] was “inactive” in each case.

Consider `O=C(Nc1cccc(Cl)c1)Nc1ccccc1NS(=O)(=O)c1cccs1`, for which the Potency entry in experiment [1] and in experiment [3] was “inactive” throughout. Further, the activation in experiment [2] is 0% [at 17.1 µM, percent relative to cAMP agonist control]. Further, in experiment [4], the activity change, negative = inhibition is -19.4% [at 30.8 µM].

Consider `CCc1ccc(/C=C2\SC(=S)N(CCCC(=O)Nc3ccccc3C(=O)O)C2=O)cc1`, for which the Potency result in experiment [1] and in experiment [3] was “inactive” each time. Moreover, the activation in experiment [2] was 7.93% [at 17.1 µM, percent relative to cAMP agonist control]. The activity change, negative = inhibition in experiment [4] was 0.611% [at 30.8 µM].

With `O=C1c2ccccc2C(=O)C12OC2c1cccc2ccccc12` (centres undefined), the Potency entry in experiment [1], in experiment [2], in experiment [3] and in experiment [4] was “inactive” in each case.

On to `Cc1ccc(C)c(OC(C)C(=O)Nc2ccc(S(=O)(=O)Nc3nccs3)cc2)c1` (centres undefined), for which the Potency entry in experiment [1], in experiment [2] and in experiment [4] was “inactive” in each case. The Potency in experiment [3] is 33.8 µM (active).

For the compound `Cc1cccc(S(=O)(=O)Nc2ccc(S(=O)(=O)Nc3nccs3)cc2)c1`, the Potency result in experiment [1], in experiment [2] and in experiment [4] was “inactive” throughout. Besides, in experiment [3], the Potency was 75.7 µM (active).

Turning to `Fc1ccccc1C1CC(c2ccco2)=Nc2ccccc2S1` (centres undefined), the Potency entry in experiment [1] and in experiment [3] was “inactive” in each case. Moreover, the activation in experiment [2] is 8.88% [at 17.1 µM, percent relative to cAMP agonist control]. Also, the activity change, negative = inhibition in experiment [4] was -3.18% [at 30.8 µM].

Regarding `COc1ccc(NC(=S)N(CCCN2CCOCC2)C(C)c2cc3cccc(OC)c3o2)cc1` (centres undefined), the Potency entry in experiment [1], in experiment [2], in experiment [3] and in experiment [4] was “inactive” in each case.

Turning to `Cc1ccc(N(Cc2ccc([N+](=O)[O-])cc2)C(=O)c2ccco2)cc1`, the Potency result in experiment [1], in experiment [2] and in experiment [4] was “inactive” in each case. Besides, the Potency in experiment [3] was 15.1 µM (active).

As for `Cc1cccc(NC(=O)CN2C(=O)N/C(=C\c3ccccc3OCc3ccc(C(=O)O)cc3)C2=O)c1`, the Potency result in experiment [1], in experiment [2], in experiment [3] and in experiment [4] was “inactive” in each case.

With `CC(C)Cc1ccc(CN2CCCC(NC(=O)c3cnc4ccccn4c3=O)C2)cc1` (centres undefined), the Potency entry in experiment [1] and in experiment [3] was “inactive” each time. Moreover, the activation in experiment [2] was 12.4% [at 17.1 µM, percent relative to cAMP agonist control]. In experiment [4], the activity change, negative = inhibition was 5.64% [at 30.8 µM].

As to `COc1ccccc1Nc1cc2cc(Br)ccc2c(=O)[nH]1`, the Potency entry in experiment [1], in experiment [2], in experiment [3] and in experiment [4] was “inactive” each time.

As for `CC(C)=CCC[C@H](C)C[C@@H]1Cc2[nH][nH]c(=O)c2[C@@H](c2ccc(F)cc2)O1`, the Potency result in experiment [1] and in experiment [3] was “inactive” in each case. The activation in experiment [2] was 5.46% [at 17.1 µM, percent relative to cAMP agonist control]. Besides, the activity change, negative = inhibition in experiment [4] is -22.9% [at 30.8 µM].

In the case of `Cc1cccc(N2CCN(C(=O)c3[nH]c(C(F)(F)F)nc3-c3ccccc3)CC2)c1C`, the Potency entry in experiment [1], in experiment [2], in experiment [3] and in experiment [4] was “inactive” each time.

As to `Cc1csc(NC(=O)CSc2sc3c(O)cc(=O)[nH]c3c2C#N)n1`, the Potency entry in experiment [1], in experiment [2], in experiment [3] and in experiment [4] was “inactive” throughout.

Consider `CCOC(=O)c1cc2c(ccn2C)n1CC(=O)N1CCN(c2cccc(C(F)(F)F)c2)CC1`, for which the Potency entry in experiment [1] and in experiment [3] was “inactive” throughout. In addition, in experiment [2], the activation was 0% [at 17.1 µM, percent relative to cAMP agonist control]. Further, in experiment [4], the activity change, negative = inhibition is 12.9% [at 30.8 µM].

For `CCc1nc2c(OCc3ccc(OC)cc3)cccn2c1N(C)C(=O)c1ccc(OC)cc1`, the Potency result in experiment [1], in experiment [2], in experiment [3] and in experiment [4] was “inactive” in each case.

Take `CCOC(=O)c1ccccc1NC(=O)c1c(C)oc2ncnc(N3CCOCC3)c12`: the Potency entry in experiment [1], in experiment [2], in experiment [3] and in experiment [4] was “inactive” throughout.

For `O=S(=O)(NCC(c1cccnc1)N1CCN(c2ccccc2F)CC1)c1cccs1` (centres undefined), the Potency result in experiment [1] and in experiment [3] was “inactive” in each case. In experiment [2], the activation was 0% [at 17.1 µM, percent relative to cAMP agonist control]. Besides, the activity change, negative = inhibition in experiment [4] is -13.6% [at 30.8 µM].

For `O=C1C(=O)c2ccc(-c3ccccc3)cc2-c2ccccc21`, the Potency entry in experiment [1], in experiment [2], in experiment [3] and in experiment [4] was “inactive” throughout.

On to `C/C=C/COC(=O)c1[nH]c2c(c1C)C(=O)CC(c1ccco1)C2` (centres undefined), for which the Potency result in experiment [1], in experiment [2], in experiment [3] and in experiment [4] was “inactive” in each case.
